What all share (test): DAPPL (digital affinity profiling via proximity ligation, sequencing); 10 mM Tris-HCl pH 7.5, 50 mM NaCl, 1 mM DTT, 4% glycerol, room temperature, 30 min; GST-TFs on glutathione beads, 16-mer random dsDNA library, 0.1% formaldehyde crosslink after washing; high values mean tight binding
What all share (conditions): protein: recombinant; tags: N-terminal GST; dsDNA, one strand shown

One test concerns the target T1, FLI1 (Homo sapiens, UniProt Q01543 1-452).
T1 sequence: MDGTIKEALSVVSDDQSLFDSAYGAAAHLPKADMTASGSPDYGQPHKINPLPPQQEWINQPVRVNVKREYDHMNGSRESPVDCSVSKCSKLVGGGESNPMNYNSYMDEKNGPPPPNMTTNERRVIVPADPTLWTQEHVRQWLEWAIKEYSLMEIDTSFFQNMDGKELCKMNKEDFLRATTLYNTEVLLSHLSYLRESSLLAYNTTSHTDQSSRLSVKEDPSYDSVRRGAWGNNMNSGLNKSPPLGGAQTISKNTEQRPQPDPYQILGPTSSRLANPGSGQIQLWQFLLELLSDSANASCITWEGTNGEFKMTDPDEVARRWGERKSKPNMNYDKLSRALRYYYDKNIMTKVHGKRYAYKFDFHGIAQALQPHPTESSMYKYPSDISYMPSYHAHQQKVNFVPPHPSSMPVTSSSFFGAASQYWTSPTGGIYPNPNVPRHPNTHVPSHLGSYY
A digest of the protocol:
(§1)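 Human transcription factors carrying a GST fusion were produced in yeast, bound to glutathione beads, tagged with DNA barcodes and pooled together with a tag-only sample. Each pool was held with 200 nmole of a random double-stranded 16-mer DNA library in Tris/NaCl/DTT/glycerol buffer for 30 min at room temperature, then washed, crosslinked in 0.1% formaldehyde, proximity-ligated with BsaI/T4 ligase (1 h, 37 °C), PCR-amplified and sequenced on an Illumina NextSeq500. Binding signal is the read frequency of each hexamer for a given factor divided by its frequency in the tag-only sample.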

In the next test the target is T2, ELK1 (Homo sapiens, UniProt P19419 1-428).
T2 sequence: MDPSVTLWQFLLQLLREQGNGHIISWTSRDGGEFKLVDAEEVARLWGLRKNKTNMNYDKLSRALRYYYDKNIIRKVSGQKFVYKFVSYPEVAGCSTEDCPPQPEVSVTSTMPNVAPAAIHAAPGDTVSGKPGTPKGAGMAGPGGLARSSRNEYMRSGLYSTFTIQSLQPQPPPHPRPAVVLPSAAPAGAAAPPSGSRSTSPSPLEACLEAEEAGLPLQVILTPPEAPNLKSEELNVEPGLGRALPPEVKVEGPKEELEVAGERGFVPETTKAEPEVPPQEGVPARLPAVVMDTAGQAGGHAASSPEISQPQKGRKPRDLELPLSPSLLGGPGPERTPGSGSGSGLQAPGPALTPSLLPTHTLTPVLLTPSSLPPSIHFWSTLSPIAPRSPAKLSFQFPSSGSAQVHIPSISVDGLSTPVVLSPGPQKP
A digest of the protocol: as §1

The target of a further test is T3, GABPA (Homo sapiens, UniProt Q06546 1-454).
T3 sequence: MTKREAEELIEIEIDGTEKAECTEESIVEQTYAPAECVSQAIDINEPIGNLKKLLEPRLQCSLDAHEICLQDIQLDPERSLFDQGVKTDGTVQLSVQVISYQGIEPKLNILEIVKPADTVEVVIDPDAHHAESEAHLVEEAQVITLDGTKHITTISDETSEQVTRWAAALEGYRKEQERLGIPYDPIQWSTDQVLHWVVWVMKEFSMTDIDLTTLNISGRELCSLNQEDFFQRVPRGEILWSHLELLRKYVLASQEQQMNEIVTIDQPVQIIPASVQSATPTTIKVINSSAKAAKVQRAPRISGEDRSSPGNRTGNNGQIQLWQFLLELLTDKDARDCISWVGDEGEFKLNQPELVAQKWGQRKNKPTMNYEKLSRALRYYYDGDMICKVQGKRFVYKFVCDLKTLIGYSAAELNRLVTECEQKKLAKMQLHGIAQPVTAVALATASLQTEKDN
A digest of the protocol:
as §1

In a further test the target is T4, ERG (Homo sapiens, UniProt P11308 1-479).
T4 sequence: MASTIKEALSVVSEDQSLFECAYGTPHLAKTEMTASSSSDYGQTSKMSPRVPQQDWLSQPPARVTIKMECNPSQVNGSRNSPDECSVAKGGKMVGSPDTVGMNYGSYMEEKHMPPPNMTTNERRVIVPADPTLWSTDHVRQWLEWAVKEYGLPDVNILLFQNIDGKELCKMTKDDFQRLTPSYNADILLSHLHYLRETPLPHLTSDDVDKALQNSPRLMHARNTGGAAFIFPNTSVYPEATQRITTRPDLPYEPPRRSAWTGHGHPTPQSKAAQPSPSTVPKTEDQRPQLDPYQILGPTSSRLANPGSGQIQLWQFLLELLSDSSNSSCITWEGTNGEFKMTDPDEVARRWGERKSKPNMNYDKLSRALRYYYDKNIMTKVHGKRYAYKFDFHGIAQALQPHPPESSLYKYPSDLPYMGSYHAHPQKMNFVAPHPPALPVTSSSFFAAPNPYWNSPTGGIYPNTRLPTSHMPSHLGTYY
A digest of the protocol: as §1

The next test deals with ELF1 (Homo sapiens, UniProt P32519 1-619). A digest of the protocol: as §1
Sequence of ELF1 (P32519 whole entry): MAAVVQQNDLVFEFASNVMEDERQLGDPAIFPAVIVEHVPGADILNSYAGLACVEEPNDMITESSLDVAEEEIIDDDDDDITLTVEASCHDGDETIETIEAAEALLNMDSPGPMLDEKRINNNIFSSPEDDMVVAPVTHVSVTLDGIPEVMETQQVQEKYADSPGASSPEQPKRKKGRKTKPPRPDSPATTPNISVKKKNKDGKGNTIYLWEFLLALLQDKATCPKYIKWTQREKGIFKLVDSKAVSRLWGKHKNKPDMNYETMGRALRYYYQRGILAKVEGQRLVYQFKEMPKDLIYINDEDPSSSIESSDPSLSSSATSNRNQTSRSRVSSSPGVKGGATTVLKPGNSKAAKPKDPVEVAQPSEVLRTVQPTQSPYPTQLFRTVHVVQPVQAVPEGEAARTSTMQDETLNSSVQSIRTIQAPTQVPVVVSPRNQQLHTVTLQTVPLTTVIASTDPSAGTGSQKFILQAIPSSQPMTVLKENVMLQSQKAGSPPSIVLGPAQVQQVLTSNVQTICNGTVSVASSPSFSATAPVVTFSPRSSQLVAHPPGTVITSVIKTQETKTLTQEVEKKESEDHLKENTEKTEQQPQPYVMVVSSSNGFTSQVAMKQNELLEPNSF
The next test addresses T5, EHF (Homo sapiens, UniProt Q9NZC4 1-300).
T5 sequence: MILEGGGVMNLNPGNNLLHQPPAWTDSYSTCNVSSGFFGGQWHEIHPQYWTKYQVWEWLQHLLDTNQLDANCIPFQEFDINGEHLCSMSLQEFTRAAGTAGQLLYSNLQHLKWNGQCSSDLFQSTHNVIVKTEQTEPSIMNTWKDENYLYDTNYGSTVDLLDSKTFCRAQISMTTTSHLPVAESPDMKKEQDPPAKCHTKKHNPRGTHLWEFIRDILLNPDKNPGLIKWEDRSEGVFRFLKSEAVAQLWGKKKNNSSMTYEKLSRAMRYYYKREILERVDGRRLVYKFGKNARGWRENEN
A digest of the protocol:
as §1

The target in the next test is SPI1 (Homo sapiens, UniProt P17947 1-270). A digest of the protocol:
as §1

The next test concerns the target SPIB (Homo sapiens, UniProt Q01892 1-262). A digest of the protocol: as §1
The target of another test is T6, ELK3 (Homo sapiens, UniProt P41970 1-407).
T6 sequence: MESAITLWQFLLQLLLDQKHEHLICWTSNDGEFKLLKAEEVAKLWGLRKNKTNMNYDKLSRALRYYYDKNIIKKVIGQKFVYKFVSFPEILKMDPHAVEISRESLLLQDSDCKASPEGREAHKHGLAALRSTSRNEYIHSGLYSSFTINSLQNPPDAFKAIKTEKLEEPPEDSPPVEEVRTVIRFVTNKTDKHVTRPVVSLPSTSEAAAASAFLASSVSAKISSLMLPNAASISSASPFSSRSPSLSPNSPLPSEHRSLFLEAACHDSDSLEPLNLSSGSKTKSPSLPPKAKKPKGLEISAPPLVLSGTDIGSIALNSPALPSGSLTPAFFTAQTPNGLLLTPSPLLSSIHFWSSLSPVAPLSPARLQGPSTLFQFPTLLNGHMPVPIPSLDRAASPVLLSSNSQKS
A digest of the protocol:
as §1

The results in this text go back to publication PMC7862700, “An all-to-all approach to the identification of sequence-specific readers for epigenetic DNA modifications on cytosine”.

Sequence of SPIB (Q01892 whole entry): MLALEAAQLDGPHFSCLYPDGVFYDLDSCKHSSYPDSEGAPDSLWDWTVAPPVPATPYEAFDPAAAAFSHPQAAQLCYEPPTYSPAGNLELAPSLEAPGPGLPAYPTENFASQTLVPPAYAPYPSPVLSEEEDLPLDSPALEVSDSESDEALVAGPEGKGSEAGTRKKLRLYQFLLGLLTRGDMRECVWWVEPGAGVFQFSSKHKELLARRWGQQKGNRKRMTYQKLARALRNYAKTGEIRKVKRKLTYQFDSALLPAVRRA

Turning to ATCTTA, the binding signal in the test with FLI1 was 1.15 fold enrichment (6-mer frequency, TF over GST control); in the test with ELK1, 1.07 fold enrichment (6-mer frequency, TF over GST control); with GABPA, 1.1 fold enrichment (6-mer frequency, TF over GST control); in the test with ERG it was 1.09 fold enrichment (6-mer frequency, TF over GST control); with ELF1, 1.15 fold enrichment (6-mer frequency, TF over GST control); with EHF, 1.04 fold enrichment (6-mer frequency, TF over GST control). Also, the binding signal with SPI1 was 1.01 fold enrichment (6-mer frequency, TF over GST control); with SPIB, 1.03 fold enrichment (6-mer frequency, TF over GST control); with ELK3 it was 1.11 fold enrichment (6-mer frequency, TF over GST control).

Consider TAACAC, for which the binding signal in the test with FLI1 is 1.26 fold enrichment (6-mer frequency, TF over GST control); with ELK1 it was 1.2 fold enrichment (6-mer frequency, TF over GST control); with GABPA it was 1.24 fold enrichment (6-mer frequency, TF over GST control); in the test with ERG, 1.19 fold enrichment (6-mer frequency, TF over GST control); with ELF1, 1.23 fold enrichment (6-mer frequency, TF over GST control); with EHF it was 1.21 fold enrichment (6-mer frequency, TF over GST control). In addition, the binding signal is 1.18 fold enrichment (6-mer frequency, TF over GST control) in the test with SPI1; 1.25 fold enrichment (6-mer frequency, TF over GST control) with SPIB; 1.15 fold enrichment (6-mer frequency, TF over GST control) with ELK3.

As for TTTCAG, the binding signal in the test with FLI1 was 1.36 fold enrichment (6-mer frequency, TF over GST control); in the test with ELK1, 1.19 fold enrichment (6-mer frequency, TF over GST control); in the test with GABPA, 1.34 fold enrichment (6-mer frequency, TF over GST control); with ERG it was 1.3 fold enrichment (6-mer frequency, TF over GST control); with ELF1, 1.31 fold enrichment (6-mer frequency, TF over GST control); with EHF it was 1.34 fold enrichment (6-mer frequency, TF over GST control). Further, the binding signal with SPI1 was 1.35 fold enrichment (6-mer frequency, TF over GST control); with SPIB it was 1.24 fold enrichment (6-mer frequency, TF over GST control); in the test with ELK3, 1.23 fold enrichment (6-mer frequency, TF over GST control).

For the sequence AATCTT, the binding signal was 1.36 fold enrichment (6-mer frequency, TF over GST control) in the test with FLI1; 1.24 fold enrichment (6-mer frequency, TF over GST control) in the test with ELK1; 1.28 fold enrichment (6-mer frequency, TF over GST control) with GABPA; 1.32 fold enrichment (6-mer frequency, TF over GST control) with ERG; 1.29 fold enrichment (6-mer frequency, TF over GST control) with ELF1; 1.29 fold enrichment (6-mer frequency, TF over GST control) in the test with EHF. The binding signal in the test with SPI1 was 1.26 fold enrichment (6-mer frequency, TF over GST control); in the test with SPIB, 1.29 fold enrichment (6-mer frequency, TF over GST control); with ELK3 it was 1.44 fold enrichment (6-mer frequency, TF over GST control).

With TAGTTC, the binding signal was 1.47 fold enrichment (6-mer frequency, TF over GST control) in the test with FLI1; 1.41 fold enrichment (6-mer frequency, TF over GST control) in the test with ELK1; 1.28 fold enrichment (6-mer frequency, TF over GST control) in the test with GABPA; 1.45 fold enrichment (6-mer frequency, TF over GST control) with ERG; 1.37 fold enrichment (6-mer frequency, TF over GST control) in the test with ELF1; 1.3 fold enrichment (6-mer frequency, TF over GST control) with EHF. Further, the binding signal with SPI1 is 1.43 fold enrichment (6-mer frequency, TF over GST control); with SPIB, 1.51 fold enrichment (6-mer frequency, TF over GST control); with ELK3, 1.15 fold enrichment (6-mer frequency, TF over GST control).

For AGTATT, the binding signal with FLI1 is 1.12 fold enrichment (6-mer frequency, TF over GST control); with ELK1 it was 1.19 fold enrichment (6-mer frequency, TF over GST control); with GABPA, 1.1 fold enrichment (6-mer frequency, TF over GST control); with ERG it was 1.2 fold enrichment (6-mer frequency, TF over GST control); in the test with ELF1, 1.14 fold enrichment (6-mer frequency, TF over GST control); with EHF, 1.15 fold enrichment (6-mer frequency, TF over GST control). Further, the binding signal with SPI1 was 1.1 fold enrichment (6-mer frequency, TF over GST control); with SPIB, 1.17 fold enrichment (6-mer frequency, TF over GST control); with ELK3, 1.14 fold enrichment (6-mer frequency, TF over GST control).

In the case of TTCCGA, the binding signal with FLI1 was 1.64 fold enrichment (6-mer frequency, TF over GST control); with ELK1 it was 1.62 fold enrichment (6-mer frequency, TF over GST control); with GABPA, 1.43 fold enrichment (6-mer frequency, TF over GST control); with ERG, 1.66 fold enrichment (6-mer frequency, TF over GST control); in the test with ELF1, 1.44 fold enrichment (6-mer frequency, TF over GST control); with EHF it was 1.71 fold enrichment (6-mer frequency, TF over GST control). Further, the binding signal in the test with SPI1 is 1.62 fold enrichment (6-mer frequency, TF over GST control); with SPIB it was 1.44 fold enrichment (6-mer frequency, TF over GST control); with ELK3, 1.68 fold enrichment (6-mer frequency, TF over GST control).

For the sequence TGATCT, the binding signal was 1.21 fold enrichment (6-mer frequency, TF over GST control) with FLI1; 1.33 fold enrichment (6-mer frequency, TF over GST control) with ELK1; 1.18 fold enrichment (6-mer frequency, TF over GST control) with GABPA; 1.22 fold enrichment (6-mer frequency, TF over GST control) with ERG; 1.18 fold enrichment (6-mer frequency, TF over GST control) in the test with ELF1; 1.22 fold enrichment (6-mer frequency, TF over GST control) with EHF. For the same sequence, the binding signal is 1.15 fold enrichment (6-mer frequency, TF over GST control) in the test with SPI1; 1.28 fold enrichment (6-mer frequency, TF over GST control) with SPIB; 1.23 fold enrichment (6-mer frequency, TF over GST control) in the test with ELK3.
